# Source: publication PMC7862700, “An all-to-all approach to the identification of sequence-specific readers for epigenetic DNA modifications on cytosine”
# Tests used:
# Assay in all cases: DAPPL (digital affinity profiling via proximity ligation, sequencing); 10 mM Tris-HCl pH 7.5, 50 mM NaCl, 1 mM DTT, 4% glycerol, room temperature, 30 min; GST-TFs on glutathione beads, 16-mer random dsDNA library, 0.1% formaldehyde crosslink after washing; high values mean tight binding
# Conditions in all cases: protein: recombinant; tags: N-terminal GST; dsDNA, one strand shown
# GABPA = molecular target: T1, GABPA (Homo sapiens, UniProt Q06546 1-454)
# T1 sequence: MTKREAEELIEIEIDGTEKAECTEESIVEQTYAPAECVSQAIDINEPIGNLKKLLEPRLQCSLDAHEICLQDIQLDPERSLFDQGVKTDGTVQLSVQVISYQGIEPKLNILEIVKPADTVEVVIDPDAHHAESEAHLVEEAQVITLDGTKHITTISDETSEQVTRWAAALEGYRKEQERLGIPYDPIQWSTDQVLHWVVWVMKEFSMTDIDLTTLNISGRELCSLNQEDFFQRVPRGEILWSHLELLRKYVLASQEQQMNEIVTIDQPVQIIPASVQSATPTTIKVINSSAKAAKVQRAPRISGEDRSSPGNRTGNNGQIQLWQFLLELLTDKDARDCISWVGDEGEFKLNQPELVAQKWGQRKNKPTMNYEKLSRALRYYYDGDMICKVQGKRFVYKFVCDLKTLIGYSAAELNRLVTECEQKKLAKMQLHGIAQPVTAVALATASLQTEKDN
# Procedure, shortened: (§1)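 Sequencing on an Illumina NextSeq500 followed washing, crosslinking with 0.1% formaldehyde, proximity ligation (BsaI/T4 ligase, 1 h, 37 °C) and PCR amplification of pools that had been incubated for 30 min at room temperature with 200 nmole of a random double-stranded 16-mer DNA library in Tris/NaCl/DTT/glycerol buffer. Each pool held DNA-barcoded human transcription factors, expressed in yeast as GST fusions and captured on glutathione beads, plus a tag-only sample. Binding signal is a hexamer's read frequency for a factor divided by its frequency in the tag-only sample.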
# ELF1 = ELF1 (Homo sapiens, UniProt P32519 1-619)
# Procedure, shortened: as §1
# SPIB = SPIB (Homo sapiens, UniProt Q01892 1-262)
# Procedure, shortened: as §1
# FEV = molecular target: T2, FEV (Homo sapiens, UniProt Q99581 1-238)
# T2 sequence: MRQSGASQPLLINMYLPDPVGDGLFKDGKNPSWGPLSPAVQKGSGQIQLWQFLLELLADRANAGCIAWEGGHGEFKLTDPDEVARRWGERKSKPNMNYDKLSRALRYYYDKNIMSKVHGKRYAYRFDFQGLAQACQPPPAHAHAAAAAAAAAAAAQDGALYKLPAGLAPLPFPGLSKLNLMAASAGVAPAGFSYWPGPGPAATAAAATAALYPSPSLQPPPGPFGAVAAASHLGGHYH
# Procedure, shortened: as §1
# ETV5 = ETV5 (Homo sapiens, UniProt P41161 1-510)
# Procedure, shortened: as §1
# ELF4 = ELF4 (Homo sapiens, UniProt Q99607 1-663)
# Procedure, shortened: as §1
# ELK4 = molecular target: T3, ELK4 (Homo sapiens, UniProt P28324-2 1-405)
# T3 sequence: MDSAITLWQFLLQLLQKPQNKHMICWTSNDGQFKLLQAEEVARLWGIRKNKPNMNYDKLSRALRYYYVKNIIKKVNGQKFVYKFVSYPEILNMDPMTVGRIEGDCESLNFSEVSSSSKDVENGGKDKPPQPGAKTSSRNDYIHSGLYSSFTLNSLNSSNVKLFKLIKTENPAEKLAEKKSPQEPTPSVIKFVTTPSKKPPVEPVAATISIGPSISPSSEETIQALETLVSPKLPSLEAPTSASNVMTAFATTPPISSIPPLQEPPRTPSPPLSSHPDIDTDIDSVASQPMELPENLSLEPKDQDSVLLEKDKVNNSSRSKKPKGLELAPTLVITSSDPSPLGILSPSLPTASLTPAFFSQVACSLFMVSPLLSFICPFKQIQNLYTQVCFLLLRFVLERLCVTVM
# Procedure, shortened: as §1
# ETV2 = molecular target: T4, ETV2 (Homo sapiens, UniProt O00321 1-342)
# T4 sequence: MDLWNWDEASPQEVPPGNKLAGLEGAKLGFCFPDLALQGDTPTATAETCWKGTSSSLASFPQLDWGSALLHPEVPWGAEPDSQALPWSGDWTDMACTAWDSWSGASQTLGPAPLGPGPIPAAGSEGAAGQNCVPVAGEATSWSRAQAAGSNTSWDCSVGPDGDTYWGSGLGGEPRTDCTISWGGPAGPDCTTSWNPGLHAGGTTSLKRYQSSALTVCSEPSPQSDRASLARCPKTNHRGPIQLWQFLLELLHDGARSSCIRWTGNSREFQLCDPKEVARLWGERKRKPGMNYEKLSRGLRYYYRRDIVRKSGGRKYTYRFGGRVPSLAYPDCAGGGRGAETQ
# Procedure, shortened: as §1
# ETV1 = ETV1 (Homo sapiens, UniProt P50549 1-477)
# Procedure, shortened: as §1
# ERF = molecular target: T5, ERF (Homo sapiens, UniProt P50548 1-548)
# T5 sequence: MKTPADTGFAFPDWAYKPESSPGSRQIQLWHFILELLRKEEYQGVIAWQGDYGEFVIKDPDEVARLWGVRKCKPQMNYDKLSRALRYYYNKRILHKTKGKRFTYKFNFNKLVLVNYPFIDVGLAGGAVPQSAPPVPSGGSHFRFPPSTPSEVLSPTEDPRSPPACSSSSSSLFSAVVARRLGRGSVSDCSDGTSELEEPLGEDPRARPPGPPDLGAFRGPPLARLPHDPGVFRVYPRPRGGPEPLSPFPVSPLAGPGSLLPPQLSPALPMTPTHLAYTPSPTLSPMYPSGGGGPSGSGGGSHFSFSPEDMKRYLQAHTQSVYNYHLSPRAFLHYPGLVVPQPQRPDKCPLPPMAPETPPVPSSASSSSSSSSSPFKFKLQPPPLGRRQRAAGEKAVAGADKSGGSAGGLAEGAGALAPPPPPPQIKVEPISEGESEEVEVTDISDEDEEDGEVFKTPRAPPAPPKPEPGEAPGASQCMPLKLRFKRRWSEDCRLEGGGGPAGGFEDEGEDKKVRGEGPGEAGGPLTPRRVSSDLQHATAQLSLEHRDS
# Procedure, shortened: as §1
# ETV3L = molecular target: T6, ETV3L (Homo sapiens, UniProt Q6ZN32 1-361)
# T6 sequence: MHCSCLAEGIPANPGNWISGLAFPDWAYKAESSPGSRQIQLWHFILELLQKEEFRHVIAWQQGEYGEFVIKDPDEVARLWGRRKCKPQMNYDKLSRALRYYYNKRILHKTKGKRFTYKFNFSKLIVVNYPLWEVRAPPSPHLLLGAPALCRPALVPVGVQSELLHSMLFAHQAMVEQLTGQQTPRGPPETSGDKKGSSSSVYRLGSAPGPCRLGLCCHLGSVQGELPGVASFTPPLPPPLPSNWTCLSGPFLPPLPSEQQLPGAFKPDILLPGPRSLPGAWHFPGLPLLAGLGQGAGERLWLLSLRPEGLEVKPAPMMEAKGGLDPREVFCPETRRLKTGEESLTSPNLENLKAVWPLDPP
# Procedure, shortened: as §1
# ETS2 = molecular target: T7, ETS2 (Homo sapiens, UniProt P15036 1-469)
# T7 sequence: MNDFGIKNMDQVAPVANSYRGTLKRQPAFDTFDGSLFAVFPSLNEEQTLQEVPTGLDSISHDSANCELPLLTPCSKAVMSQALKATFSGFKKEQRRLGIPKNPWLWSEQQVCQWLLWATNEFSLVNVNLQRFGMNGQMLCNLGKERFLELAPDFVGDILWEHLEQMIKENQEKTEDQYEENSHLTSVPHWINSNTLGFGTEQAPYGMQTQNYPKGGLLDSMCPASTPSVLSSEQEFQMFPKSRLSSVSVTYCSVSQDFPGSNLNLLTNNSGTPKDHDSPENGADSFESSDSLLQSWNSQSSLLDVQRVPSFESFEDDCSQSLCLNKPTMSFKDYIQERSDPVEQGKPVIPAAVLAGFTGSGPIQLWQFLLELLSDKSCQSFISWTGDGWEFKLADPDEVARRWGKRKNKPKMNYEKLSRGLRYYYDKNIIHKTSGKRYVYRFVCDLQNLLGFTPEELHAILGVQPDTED
# Procedure, shortened: as §1
# ETV7 = molecular target: T8, ETV7 (Homo sapiens, UniProt Q9Y603 1-341)
# T8 sequence: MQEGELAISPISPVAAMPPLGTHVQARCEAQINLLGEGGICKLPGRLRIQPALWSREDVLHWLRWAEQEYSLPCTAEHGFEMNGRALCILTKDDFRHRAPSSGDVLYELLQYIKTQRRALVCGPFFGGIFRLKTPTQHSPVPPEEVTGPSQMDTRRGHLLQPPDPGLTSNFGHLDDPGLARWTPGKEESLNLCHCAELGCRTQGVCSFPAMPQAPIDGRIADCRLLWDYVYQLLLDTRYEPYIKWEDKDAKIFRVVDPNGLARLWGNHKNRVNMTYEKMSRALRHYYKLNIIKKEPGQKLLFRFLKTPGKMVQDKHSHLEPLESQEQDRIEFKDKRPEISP
# Procedure, shortened: as §1
# ETV6 = ETV6 (Homo sapiens, UniProt P41212 1-452)
# Procedure, shortened: as §1
# ELF3 = molecular target: T9, ELF3 (Homo sapiens, UniProt P78545 1-371)
# T9 sequence: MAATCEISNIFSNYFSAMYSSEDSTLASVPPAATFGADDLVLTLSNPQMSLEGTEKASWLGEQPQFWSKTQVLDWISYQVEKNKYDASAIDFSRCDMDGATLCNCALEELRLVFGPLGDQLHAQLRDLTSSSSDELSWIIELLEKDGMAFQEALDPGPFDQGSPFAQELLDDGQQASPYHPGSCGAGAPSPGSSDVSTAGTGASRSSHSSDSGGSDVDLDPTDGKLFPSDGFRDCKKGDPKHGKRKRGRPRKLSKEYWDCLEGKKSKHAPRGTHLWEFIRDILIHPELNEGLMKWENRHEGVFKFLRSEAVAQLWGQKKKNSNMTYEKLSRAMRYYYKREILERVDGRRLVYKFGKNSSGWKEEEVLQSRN
# Procedure, shortened: as §1
# ETV3 = molecular target: T10, ETV3 (Homo sapiens, UniProt P41162-2 1-143)
# T10 sequence: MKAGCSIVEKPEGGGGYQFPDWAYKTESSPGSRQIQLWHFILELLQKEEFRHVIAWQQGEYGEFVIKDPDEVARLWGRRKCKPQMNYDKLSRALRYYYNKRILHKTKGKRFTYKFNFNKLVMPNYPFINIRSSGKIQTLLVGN
# Procedure, shortened: as §1
# EHF = molecular target: T11, EHF (Homo sapiens, UniProt Q9NZC4 1-300)
# T11 sequence: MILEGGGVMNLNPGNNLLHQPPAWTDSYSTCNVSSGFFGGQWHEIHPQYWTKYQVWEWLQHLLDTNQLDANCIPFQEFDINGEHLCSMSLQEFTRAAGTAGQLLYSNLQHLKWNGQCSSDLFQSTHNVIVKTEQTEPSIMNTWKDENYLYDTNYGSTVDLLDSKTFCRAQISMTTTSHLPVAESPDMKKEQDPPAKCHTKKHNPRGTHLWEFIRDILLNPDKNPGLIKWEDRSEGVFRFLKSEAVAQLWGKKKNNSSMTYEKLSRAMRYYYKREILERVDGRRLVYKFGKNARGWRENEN
# Procedure, shortened: as §1
# ELF4, sequence (Q99607 whole entry): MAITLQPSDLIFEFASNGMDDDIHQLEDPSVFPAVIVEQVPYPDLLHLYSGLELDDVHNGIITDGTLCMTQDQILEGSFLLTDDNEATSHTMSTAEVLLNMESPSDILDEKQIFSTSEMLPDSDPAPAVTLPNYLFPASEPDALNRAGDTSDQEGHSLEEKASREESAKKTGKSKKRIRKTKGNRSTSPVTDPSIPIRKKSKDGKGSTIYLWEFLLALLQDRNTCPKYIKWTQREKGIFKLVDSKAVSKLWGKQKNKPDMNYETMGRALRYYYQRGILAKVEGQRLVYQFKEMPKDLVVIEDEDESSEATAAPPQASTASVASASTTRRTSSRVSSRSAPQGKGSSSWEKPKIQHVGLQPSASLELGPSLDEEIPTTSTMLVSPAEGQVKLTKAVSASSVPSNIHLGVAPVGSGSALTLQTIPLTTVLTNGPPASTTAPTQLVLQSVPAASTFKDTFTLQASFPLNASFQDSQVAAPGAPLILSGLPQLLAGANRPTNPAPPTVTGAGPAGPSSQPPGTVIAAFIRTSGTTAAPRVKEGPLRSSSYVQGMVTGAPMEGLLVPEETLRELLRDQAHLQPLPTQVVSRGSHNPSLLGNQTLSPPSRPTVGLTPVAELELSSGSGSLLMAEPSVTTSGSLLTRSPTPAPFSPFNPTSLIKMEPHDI
# ETV5, sequence (P41161 whole entry): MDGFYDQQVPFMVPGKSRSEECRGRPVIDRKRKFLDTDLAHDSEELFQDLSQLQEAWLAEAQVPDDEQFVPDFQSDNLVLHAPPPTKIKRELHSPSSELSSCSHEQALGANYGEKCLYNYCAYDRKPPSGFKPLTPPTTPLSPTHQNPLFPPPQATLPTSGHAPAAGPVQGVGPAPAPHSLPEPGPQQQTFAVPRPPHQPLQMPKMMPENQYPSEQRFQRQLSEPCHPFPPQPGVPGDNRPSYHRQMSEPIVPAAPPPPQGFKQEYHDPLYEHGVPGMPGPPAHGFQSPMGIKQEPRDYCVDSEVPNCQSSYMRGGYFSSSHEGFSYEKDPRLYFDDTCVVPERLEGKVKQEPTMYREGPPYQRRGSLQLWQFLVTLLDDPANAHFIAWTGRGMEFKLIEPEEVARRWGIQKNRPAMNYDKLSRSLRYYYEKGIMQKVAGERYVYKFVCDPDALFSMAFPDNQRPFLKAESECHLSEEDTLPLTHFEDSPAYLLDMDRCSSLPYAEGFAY
# ELF1, sequence (P32519 whole entry): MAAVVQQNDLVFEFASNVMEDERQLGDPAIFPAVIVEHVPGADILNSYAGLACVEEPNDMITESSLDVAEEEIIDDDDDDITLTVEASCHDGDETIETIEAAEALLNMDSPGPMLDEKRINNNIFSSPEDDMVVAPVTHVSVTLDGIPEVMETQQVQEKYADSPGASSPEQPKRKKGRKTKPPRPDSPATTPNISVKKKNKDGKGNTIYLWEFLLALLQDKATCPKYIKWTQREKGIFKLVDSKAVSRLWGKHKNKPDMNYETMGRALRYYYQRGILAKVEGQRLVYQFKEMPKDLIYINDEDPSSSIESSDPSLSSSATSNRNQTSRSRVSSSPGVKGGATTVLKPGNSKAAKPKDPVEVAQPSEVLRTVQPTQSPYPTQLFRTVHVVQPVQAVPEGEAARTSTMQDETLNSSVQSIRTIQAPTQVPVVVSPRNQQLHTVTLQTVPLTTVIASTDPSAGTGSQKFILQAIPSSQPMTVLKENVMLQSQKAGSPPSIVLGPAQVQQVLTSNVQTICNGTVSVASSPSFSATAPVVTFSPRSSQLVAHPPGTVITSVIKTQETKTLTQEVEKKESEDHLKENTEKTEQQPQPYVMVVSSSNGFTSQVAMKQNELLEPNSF
# ETV1, sequence (P50549 whole entry): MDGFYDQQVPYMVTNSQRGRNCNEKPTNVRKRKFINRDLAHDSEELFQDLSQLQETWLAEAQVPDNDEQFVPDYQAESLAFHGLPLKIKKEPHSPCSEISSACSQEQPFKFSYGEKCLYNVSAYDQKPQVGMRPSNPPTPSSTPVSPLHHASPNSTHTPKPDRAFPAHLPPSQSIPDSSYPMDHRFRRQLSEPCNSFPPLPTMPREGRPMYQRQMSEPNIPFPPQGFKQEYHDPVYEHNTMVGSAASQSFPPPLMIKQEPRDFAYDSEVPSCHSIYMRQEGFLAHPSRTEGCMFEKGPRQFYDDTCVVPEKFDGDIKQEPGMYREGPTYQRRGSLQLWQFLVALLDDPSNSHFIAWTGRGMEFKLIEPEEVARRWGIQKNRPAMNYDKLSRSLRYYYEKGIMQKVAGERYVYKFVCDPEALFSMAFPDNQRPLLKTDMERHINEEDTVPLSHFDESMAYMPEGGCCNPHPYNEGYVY
# SPIB, sequence (Q01892 whole entry): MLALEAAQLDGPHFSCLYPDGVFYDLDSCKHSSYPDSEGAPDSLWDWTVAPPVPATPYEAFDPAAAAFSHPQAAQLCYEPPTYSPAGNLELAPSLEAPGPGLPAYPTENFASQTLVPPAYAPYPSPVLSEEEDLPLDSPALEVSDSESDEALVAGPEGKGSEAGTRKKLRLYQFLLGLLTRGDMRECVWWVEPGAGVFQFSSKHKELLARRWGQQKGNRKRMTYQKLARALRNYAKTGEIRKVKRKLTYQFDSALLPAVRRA
# ETV6, sequence (P41212 whole entry): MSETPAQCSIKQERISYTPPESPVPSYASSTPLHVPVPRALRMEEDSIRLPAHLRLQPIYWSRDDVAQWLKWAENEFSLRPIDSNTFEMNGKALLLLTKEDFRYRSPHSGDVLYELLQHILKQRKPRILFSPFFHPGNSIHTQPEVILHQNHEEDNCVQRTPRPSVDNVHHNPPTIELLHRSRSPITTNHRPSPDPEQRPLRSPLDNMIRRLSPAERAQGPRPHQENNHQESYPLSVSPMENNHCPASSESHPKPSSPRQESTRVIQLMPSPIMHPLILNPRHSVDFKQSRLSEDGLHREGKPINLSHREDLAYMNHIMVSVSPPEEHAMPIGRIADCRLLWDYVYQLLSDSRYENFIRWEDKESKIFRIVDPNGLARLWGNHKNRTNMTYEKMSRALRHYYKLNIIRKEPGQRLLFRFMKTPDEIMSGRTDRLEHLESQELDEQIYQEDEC
Sequence,binding signal (GABPA),binding signal (ELF1),binding signal (SPIB),binding signal (FEV),binding signal (ETV5),binding signal (ELF4),binding signal (ELK4),binding signal (ETV2),binding signal (ETV1),binding signal (ERF),binding signal (ETV3L),binding signal (ETS2),binding signal (ETV7),binding signal (ETV6),binding signal (ELF3),binding signal (ETV3),binding signal (EHF)
CGCACG,"1.02 fold enrichment (6-mer frequency, TF over GST control)","1.01 fold enrichment (6-mer frequency, TF over GST control)","1.06 fold enrichment (6-mer frequency, TF over GST control)","1.02 fold enrichment (6-mer frequency, TF over GST control)","1.06 fold enrichment (6-mer frequency, TF over GST control)","1.04 fold enrichment (6-mer frequency, TF over GST control)","1.1 fold enrichment (6-mer frequency, TF over GST control)","1.09 fold enrichment (6-mer frequency, TF over GST control)","1.04 fold enrichment (6-mer frequency, TF over GST control)","1.06 fold enrichment (6-mer frequency, TF over GST control)","1.01 fold enrichment (6-mer frequency, TF over GST control)","1.02 fold enrichment (6-mer frequency, TF over GST control)","1.06 fold enrichment (6-mer frequency, TF over GST control)","1.08 fold enrichment (6-mer frequency, TF over GST control)",,,
GCACAC,,"1.02 fold enrichment (6-mer frequency, TF over GST control)",,"1.02 fold enrichment (6-mer frequency, TF over GST control)","1.02 fold enrichment (6-mer frequency, TF over GST control)","1.05 fold enrichment (6-mer frequency, TF over GST control)",,"1.01 fold enrichment (6-mer frequency, TF over GST control)","1 fold enrichment (6-mer frequency, TF over GST control)","1.12 fold enrichment (6-mer frequency, TF over GST control)","1.04 fold enrichment (6-mer frequency, TF over GST control)",,,,"1.03 fold enrichment (6-mer frequency, TF over GST control)","1.05 fold enrichment (6-mer frequency, TF over GST control)",
CCAAGC,"1.06 fold enrichment (6-mer frequency, TF over GST control)","1.04 fold enrichment (6-mer frequency, TF over GST control)",,,"1.09 fold enrichment (6-mer frequency, TF over GST control)","1.07 fold enrichment (6-mer frequency, TF over GST control)","1.03 fold enrichment (6-mer frequency, TF over GST control)","1.02 fold enrichment (6-mer frequency, TF over GST control)",,,"1.01 fold enrichment (6-mer frequency, TF over GST control)","1.03 fold enrichment (6-mer frequency, TF over GST control)","1.06 fold enrichment (6-mer frequency, TF over GST control)",,"1.2 fold enrichment (6-mer frequency, TF over GST control)","1.03 fold enrichment (6-mer frequency, TF over GST control)","1.02 fold enrichment (6-mer frequency, TF over GST control)"
